Sampled rows, rich in hits. Any-hit rate of the full collection: about 3.5%.
MITF inh: inhibitors of human MITF; actives 0.91% (n = 650,000); AlphaScreen MITF homodimerization, bead proximity signal; AID 1259374; inhibition, % at 2.6 µM; in the data active = inhibition above about 50%
GPR151 ag: activates the human receptor GPR151; Q8TDV0; PathHunter beta-arrestin GPR151 cells, luminescence; activation, % at 11.2 µM; actives 1% (n = 650,000); in the data active = activation above about 4.9%
Target sequence (Q8TDV0 whole entry, looked up): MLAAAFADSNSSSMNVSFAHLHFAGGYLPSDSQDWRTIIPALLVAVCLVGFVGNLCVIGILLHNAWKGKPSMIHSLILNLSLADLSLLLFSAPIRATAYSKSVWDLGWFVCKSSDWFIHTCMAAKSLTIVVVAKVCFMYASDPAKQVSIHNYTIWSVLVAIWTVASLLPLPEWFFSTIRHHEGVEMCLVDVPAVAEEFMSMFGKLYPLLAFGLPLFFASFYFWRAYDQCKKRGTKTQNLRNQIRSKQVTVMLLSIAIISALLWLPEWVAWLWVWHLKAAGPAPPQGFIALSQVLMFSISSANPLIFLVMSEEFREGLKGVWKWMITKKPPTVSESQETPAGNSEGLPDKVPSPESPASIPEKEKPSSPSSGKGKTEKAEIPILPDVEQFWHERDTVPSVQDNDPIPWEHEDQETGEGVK
TEAD-YAP block: TEAD-YAP interaction inhibition; HEK-TIYL cells, TEAD-Gal4/YAP UAS-luciferase luminescence; inhibition, % at 9.12 µM; actives 1.4% (n = 640,000); AID 1259422; in the data active = inhibition above about 32%
FBW7 activator: human FBW7 E3 ligase activation, primary screen | Q969H0 | actives 0.13% (n = 650,000) | AID 1259310 | AlphaScreen FBW7–phospho-cyclin E peptide binding, activator screen | normalized activity (activation), % at 26.1 µM; in the data active = normalized activity above about 1.9%;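 note: purified mutant Fbw7 with reduced substrate affinity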
Each line names hits and unclear results; the compound was inactive in the other large screens.

Cc1ccccc1C(=O)Nc1c(C(=O)Nc2ccc(Cl)cc2)cnn1-c1ccccc1	none
Oc1c(CN2CCOCC2)cc(Cl)c2cccnc12	MITF inh 64, TEAD-YAP block 50
COc1ccccc1C(=O)NNc1nc2c(C)cccc2s1	TEAD-YAP block 33
CCOC(=O)N1CCC(Nc2nc3ccc(C)cc3n3cnnc23)CC1	none
C=CCc1ccccc1OCCOc1ccc(/C=C2/C(=N)N3N=C(CC)SC3=NC2=O)cc1OCC	none
Cc1ccc(-n2c(SCC(=O)Nc3ccc(C)c(C)c3)nc3c(sc(=S)n3-c3cc(C)ccc3F)c2=O)cc1	none
Cc1ccc(S(=O)(=O)N(CCC(N)=O)CCC(N)=O)cc1	none
CC1=NOC(=O)/C1=C/c1ccccc1OS(=O)(=O)c1ccc(C)cc1	MITF inh 70
CCOc1cc(CN2CCN(Cc3cccc(C)c3)CC2)ccc1OC	none
CC(C)(C)C1CCC(OC(=O)Nc2ccccc2)CC1 (stereo unspecified)	none
COc1ccc(COC(=O)C2=C(C)NC3=C(C(=O)CC(C)(C)C3)C2c2ccccc2)cc1 (stereo unspecified)	FBW7 activator 2.6
O=C(Nc1ccc2ccccc2c1)c1ccc(C2CCCCC2)cc1	TEAD-YAP block 34
Cc1cc(C)nc(/N=C(\N)Nc2ccccc2-c2ccccc2)n1	TEAD-YAP block 42.7
COc1ccc(C(=O)N2CCN(CC3CC=CCC3)CC2)cc1OC (stereo unspecified)	none
CC(=O)NC(c1ccc(Cl)cc1Cl)c1ccc2cccnc2c1O (stereo unspecified)	TEAD-YAP block 89.3
N#CC1=C2SCC(O)(c3ccco3)N2C(=O)CC1c1ccc(F)cc1 (stereo unspecified)	TEAD-YAP block 43
COc1cc(C(=O)Oc2cccc(/C=N/NC(=O)c3ccc(C)nc3)c2)cc(OC)c1OC	none
COc1ccc2cc(-c3nc4ccccc4[nH]3)c(=Nc3ccc(F)cc3)oc2c1	TEAD-YAP block 76
Cc1ccc(NC(=O)N2CCC(CN3CCOCC3)CC2)cc1F	none
CC(=O)c1ccc(NC(=O)c2ccccc2NS(=O)(=O)c2ccc(C)cc2)cc1	none
Cc1cc(C(=O)N/N=C/c2ccccc2OC(F)F)c2ccccc2n1	TEAD-YAP block 34
Cc1cn2c(=O)c(C(=O)N(CCO)C(C)C)cnc2s1	none
O=C(Oc1ccc([N+](=O)[O-])c2cccnc12)c1ccccc1	MITF inh 82, TEAD-YAP block 57
CCCCCC(=O)Nc1ccc(S(=O)(=O)N2CCCC2)cc1	none
CSc1ccc2cc(CNCc3cccs3)c(N3CCOCC3)nc2c1	none
COc1ccc(CNc2c(-c3ccc(O)cc3O)nc3cnccn23)cc1	TEAD-YAP block 64.6
COc1cn(CC(=O)Nc2ccc3c(c2)OCO3)c(CN2CCC(C)CC2)cc1=O	none
COc1ccc(N2C(N)=C(C#N)C(c3ccc(OC)c(OC)c3)C3=C2CC(C)(C)CC3=O)cc1 (stereo unspecified)	TEAD-YAP block 40
CC(C)n1cnc2c(NCCc3ccc(O)cc3)nc(-c3cccc(N)c3)nc21	none
CC(C)OCc1cc(CN2CCOCC2)c(O)c2ncccc12	MITF inh 93.9
CC(C)(C)c1ccc(-c2nc3ccccc3c(=O)n2NC(=O)c2cccnc2)cc1	TEAD-YAP block 83.5
Cc1ccc(NC(=O)CCCCCC2NC(=O)NC2C)cc1 (stereo unspecified)	MITF inh 98.5
C=CCn1c(Cl)c(C=O)s/c1=N\S(=O)(=O)c1cccs1	TEAD-YAP block 60
COc1ccc(-c2nnc3n2N=C(c2ccc(C)cc2)CS3)cc1	TEAD-YAP block 52
COc1cccc(-n2c(SCC(=O)Nc3ccc(C)cc3)nc3n[nH]c(C)c3c2=N)c1	none
CC1CCCCC1Nc1ccc([N+](=O)[O-])cc1C#N (stereo unspecified)	none
COc1ccc2nc(C3C(=O)c4ccccc4C3=O)ccc2c1	TEAD-YAP block 82.9
O=C(Nc1ccc(Cl)cc1)c1c(Cl)nsc1Cl	TEAD-YAP block 76.2
Cc1nn(C)c(C)c1-c1cccc(C(=O)Nc2ccc(N3CCOCC3)cc2)n1	TEAD-YAP block 45
CN(c1ncnc(N)c1[N+](=O)[O-])C1CCCCC1	TEAD-YAP block 53.7
Cc1ccc(S(=O)(=O)Nc2cc(SCC(=O)O)c(O)c3ccccc23)c(C)c1	none
O=C(OC[C@H]1O[C@H](OC(=O)c2cc(O)c(O)c(OC(=O)c3cc(O)c(O)c(O)c3)c2)[C@H](OC(=O)c2cc(O)c(O)c(OC(=O)c3cc(O)c(O)c(O)c3)c2)[C@@H](OC(=O)c2cc(O)c(O)c(OC(=O)c3cc(O)c(O)c(O)c3)c2)[C@@H]1OC(=O)c1cc(O)c(O)c(OC(=O)c2cc(O)c(O)c(O)c2)c1)c1cc(O)c(O)c(OC(=O)c2cc(O)c(O)c(O)c2)c1	MITF inh 112
Cc1nc2sccn2c1C(=O)Nc1cccc(OC(F)(F)F)c1	FBW7 activator 1.9
Cc1cc(=O)oc2cc(NC(=O)Cn3ncc4c3-c3ccccc3OC4)ccc12	TEAD-YAP block 49
COCC(=O)Nc1cnn(-c2cccc(C(=O)NCc3cc4cc(F)ccc4[nH]3)c2)c1	none
CCCNc1nc(Nc2ccncc2)nc2c1ncn2-c1ccccc1	TEAD-YAP block 43
CC(C)(C)NC(=O)CSc1nc(O)c(C2CCCCC2)c(=O)[nH]1	none
C[C@H](Nc1ccc(C(F)(F)F)cc1[N+](=O)[O-])C(=O)Nc1nc2ccccc2[nH]1	TEAD-YAP block 32
CNC(=O)CCCc1nnc2n(CCC(C)C)c(=O)c3sccc3n12	none
Cc1nc(SCC(=O)c2ccc(O)c(O)c2)c(C#N)c(C)c1Cl	none
COc1ccc(-c2cnn3c(N4CCC[C@H]4CO)ccnc23)cc1OC	none
COc1ccc(C(=O)Nn2c(SCc3ccc(C)cc3)nc3ccccc3c2=O)cc1	TEAD-YAP block 38.0
Clc1ccc(OCCCCN2CCNCC2)cc1	none
CC(C)c1ccc2oc(-c3ccc(N)cc3)nc2c1	TEAD-YAP block 80
CCOC(=O)C1=C(C)N=c2s/c(=C\c3cn(Cc4ccccc4C#N)c4ccccc34)c(=O)n2C1c1ccc(OC)cc1 (stereo unspecified)	none
COc1ccc(C(=O)Nn2c(SCc3ccc([N+](=O)[O-])cc3)nc3ccccc3c2=O)cc1	TEAD-YAP block 49
CCN1CCN(C2CCN(Cc3ccccc3C)CC2)CC1	none
CC1Cc2cc(S(=O)(=O)N(C)CC(=O)Nc3cccnc3)ccc2N1C(=O)C1CC1 (stereo unspecified)	TEAD-YAP block 39
N#CC1=C(N)SC(N)=C(C#N)C12C(=O)N(CCc1ccccc1)c1ccccc12	none
Cc1cccc(C(=O)Nc2cccc(-c3nc4ccccc4s3)c2)c1	none
CCOC(=O)CN(c1ccc(C)cc1)S(=O)(=O)c1ccc2[nH]c(=O)cc(C)c2c1	none
CCOc1cc(C#N)c(NC(=O)c2cccnc2)cc1OCC	TEAD-YAP block 54.7
CCN(C(C)=O)C1=C(N2CCCC2)C(=O)c2ccccc2C1=O	TEAD-YAP block 84
COC(=O)C1=C(C)NC(=O)NC1c1ccc(-c2ccccc2[N+](=O)[O-])o1 (stereo unspecified)	none
COC(=O)c1ccc(/C=N/NC(=O)CCn2nnc3ccccc32)cc1	none
CCOC(=O)N1CCC(Nc2ccc(C(=O)N3CC4CC(C3)c3cccc(=O)n3C4)cc2[N+](=O)[O-])CC1 (stereo unspecified)	none
O=Cc1c(O)n(-c2ccc(Cl)cc2)c(=O)[nH]c1=O	FBW7 activator 2.5
O=C(N/N=C/c1cc(Br)cc(I)c1O)c1cccnc1	TEAD-YAP block 68
Cc1ccc(C(C)C)c(OCC(O)Cn2c(C)nc3ccccc32)c1 (stereo unspecified)	TEAD-YAP block 50
CCOC(=O)/C(=C\N(C)C)C(=O)c1cc([N+](=O)[O-])c(Cl)cc1Cl	TEAD-YAP block 38
COc1ccccc1C1C(C#N)=C(N)Sc2c1c(=O)oc1ccccc21 (stereo unspecified)	none
Oc1ccc(Br)c(C(Nc2ccccn2)c2ccc3cccnc3c2O)c1 (stereo unspecified)	TEAD-YAP block 84.5
COCCNC(=O)c1cc(-c2cccc(O)c2)on1	none
Cn1c(SCC(=O)NC2CCCCC2)nnc1-c1cc(Br)ccc1O	none
COc1ccc(Br)cc1/C=N\NC(=O)CNc1ccccc1C	none

From PubChem
